An excerpt weighted towards active compounds, which were near 1.4% of everything screened.
EPAC1 antagonist: EPAC1 (human) antagonism | O95398 | EPAC1 GEF assay, Rap1b-BODIPY-GDP exchange fluorescence | Potency, µM (doses to about 115 µM), without a hit: top-dose activity change, negative = inhibition, usual class: inhibitors | actives 0.14% (n = 360,000) | AID 720709;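 note: plate controls were vehicle for no effect and positive control for full effect; nearly all actives have a fitted effect of over 50% in size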
EPAC1 ag: activates human EPAC1 exchange factor; Potency, µM (top dose mostly 154 µM), inactives show top-dose activation, hits mostly activators; AID 720707; O95398; EPAC1 agonist qHTS, biochemical assay; response scale: 100% = response to 6.5 mM cAMP; actives 0.073% (n = 360,000); note: nearly all actives have a fitted effect of over 60% in size
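Normalized to 6.5 mM cAMP, activity reflects EPAC1-catalysed release of BODIPY-GDP from Rap1B, followed kinetically over 30 min at 480 nm excitation, 540 nm emission. Reaction contained 100 nM EPAC1, 250 nM Rap1B-BODIPY-GDP, 50 uM GDP.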
EPAC2 ag: EPAC2 (human) agonism | Q8WZA2 | EPAC2 activation, biochemical qHTS; response scale: 100% = 6.5 mM cAMP response | Potency, µM (doses to about 154 µM), for the others: at the top dose activation, most hits filed as activators | actives 0.079% (n = 360,000) | AID 720711; note: nearly all actives have a fitted effect of over 50% in size
Target sequence (Q8WZA2 whole entry, looked up): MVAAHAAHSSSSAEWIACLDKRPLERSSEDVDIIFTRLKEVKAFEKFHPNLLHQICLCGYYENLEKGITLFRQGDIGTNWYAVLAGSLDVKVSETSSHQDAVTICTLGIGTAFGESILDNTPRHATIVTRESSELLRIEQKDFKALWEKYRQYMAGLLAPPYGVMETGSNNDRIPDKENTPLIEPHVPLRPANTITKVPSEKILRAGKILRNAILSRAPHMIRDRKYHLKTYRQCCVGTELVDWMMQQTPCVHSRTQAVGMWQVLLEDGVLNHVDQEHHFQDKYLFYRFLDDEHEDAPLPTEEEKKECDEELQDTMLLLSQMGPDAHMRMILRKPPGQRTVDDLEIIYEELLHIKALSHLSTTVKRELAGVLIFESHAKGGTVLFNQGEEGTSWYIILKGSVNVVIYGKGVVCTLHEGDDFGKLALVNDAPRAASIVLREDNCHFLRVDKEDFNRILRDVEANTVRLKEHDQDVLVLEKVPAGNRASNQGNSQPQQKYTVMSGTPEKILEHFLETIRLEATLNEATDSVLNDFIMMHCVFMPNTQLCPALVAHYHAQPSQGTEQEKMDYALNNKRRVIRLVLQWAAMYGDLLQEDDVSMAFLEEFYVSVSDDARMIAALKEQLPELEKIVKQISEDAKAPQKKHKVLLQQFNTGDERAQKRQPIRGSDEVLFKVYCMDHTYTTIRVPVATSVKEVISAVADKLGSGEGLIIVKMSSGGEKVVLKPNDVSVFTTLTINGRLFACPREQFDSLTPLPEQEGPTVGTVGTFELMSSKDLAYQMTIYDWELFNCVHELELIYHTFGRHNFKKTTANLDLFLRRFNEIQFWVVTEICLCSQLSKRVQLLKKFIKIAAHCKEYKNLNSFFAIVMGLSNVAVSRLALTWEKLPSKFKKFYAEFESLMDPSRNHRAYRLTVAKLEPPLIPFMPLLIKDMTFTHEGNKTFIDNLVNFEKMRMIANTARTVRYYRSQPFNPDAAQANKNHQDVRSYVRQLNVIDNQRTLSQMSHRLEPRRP
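Compounds were added across a concentration range to EPAC2 (100 nM), RAP1B-BODIPY-GDP (250 nM) and GDP (50 uM). After 5 min at room temperature, fluorescence was recorded at 5-min intervals for 30 min.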
BRCA1 expr up: BRCA1 expression activation | MCF7-BRCA1-FFLuc reporter, luminescence, 48 h; response scale: scaled: vehicle 0%, 10 µM genistein 100% | Potency, µM (top dose mostly 46.1 µM), for the others: at the highest dose activation, usual class: activators | actives 1.1% (n = 380,000) | AID 624202; note: nearly all actives have a fitted effect of over 80% in size
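MCF7 cells carrying a BRCA1-firefly luciferase reporter (2000 cells/well, phenol-red free MEM) were attached for 2 h at 37 °C, then given compounds for 48 h. Luminescence was read 15 min after luciferase reagent; activity normalized to genistein (10 microM) and DMSO.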
USP1 inh: inhibitors of human USP1/UAF1 deubiquitinase | recombinant USP1/UAF1, Ub-Rhodamine cleavage fluorescence | Potency, µM (titrated, usually from 57.1 µM), for the others: top-dose activity change, negative = inhibition, most hits filed as inhibitors | actives 0.23% (n = 390,000); note: % is set by controls: 0 for no effect and ±100 for the full control effect; nearly all actives have a fitted effect of over 60% in size
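1 nM enzyme complex + cpd, 15 min RT; start with Ub-Rho 150nM final; kinetic fluorescence ex 480/em 540, 6 reads q60 s. Buffer 50mM HEPES pH 7.8, 0.5mM EDTA, 0.1 mg/ml BSA, 1mM TCEP, 0.01% Tween-20.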
EPAC2 antagonist: blocks human EPAC2 exchange factor | EPAC2 GEF exchange of Rap1B-BODIPY-GDP, fluorescence | Potency, µM (series often up to 114 µM), for inactives: at the highest dose activity, negative = inhibition, most hits filed as inhibitors | actives 0.18% (n = 360,000) | AID 720708; note: % is set by controls: 0 for no effect and ±100 for the full control effect; nearly all actives have a fitted effect of over 45% in size
* = called active by the depositor; i = inactive; ? = inconclusive; · = no result given; [ ] = remark or other dose. Calls come from the whole dose curve; as a rule, active = well fitted curve in the direction sought with a large enough effect; inconclusive = small, poorly fitted or top-dose-only effect, or another doubt; inactive = no such curve, though single readings can be large; an effect the other way counts as inactive or inconclusive. Potency is the fitted concentration of half-maximal effect.

SMILES	EPAC1 antagonist	EPAC1 ag	EPAC2 ag	BRCA1 expr up	USP1 inh	EPAC2 antagonist
CN(C)c1ccc(/C=C/c2ccnc3ccccc23)c(F)c1	·	·	·	14%	·	·
Cc1cccc(CSc2cn(CC(=O)N3CCOCC3)c3ccccc23)c1	-16%	9%	12%	3.5µM*	-22%	-21%
O=C(Nc1cccc(N=Cc2cc(Br)cc(Br)c2O)c1)c1ccco1	1%	-5%	21%	-81%	28µM*	?
CSc1ccccc1-c1nc(-c2ccncc2)no1	-2%	-7%	-7%	3.2µM*	-16%	1%
O=C(NCC(=O)N1CCN(c2ncccn2)CC1)c1ccccc1F	-11%	2%	3%	7.9µM*	-8%	2%
O=C(CCS(=O)(=O)c1cc(Br)cc2c1N(C(=O)C1CC1)CC2)N1CCN(c2cccc(C(F)(F)F)c2)CC1	·	·	·	·	-16%	·
Cc1cc(-n2c(C)cc(C(=O)CSc3ccccn3)c2C)no1	-1%	4%	13%	4µM*	-15%	-15%
O=S(=O)(c1ccccc1)n1ccc(-c2cnc(-c3ccccc3)s2)n1	7%	13%	4%	7.9µM*	?	-5%
CC1CC(C)CN(C(=O)c2cccc(S(=O)(=O)Nc3cc(C(F)(F)F)ccc3Cl)c2)C1 (stereo not given)	50µM*	-13%	-14%	-1%	?	50µM*
O=C(Nc1ccc(-c2ccccc2)cc1)c1ccccc1	17%	11%	5%	-12%	-9%	?
O=C(c1cccs1)N1C[C@H](n2cc(C3CC3)nn2)[C@@H](O)C[C@@H]1c1ccc(Cl)cc1	7%	14%	6%	-6%	-10%	-4%
O=C(c1cc(-c2ccccc2)on1)N1CCN(C(=O)c2ccco2)CC1	-7%	0%	4%	44%	-12%	1%
CN(C)/C=C1\N=C(c2ccc3c(c2)OCO3)OC1=O	-2%	-8%	4%	7.9µM*	-23%	19%
CCCc1ccc(-c2cc(C(=O)NN3CCOCC3)c3ccccc3n2)cc1	1%	9%	-4%	14µM*	-17%	-4%
CCOC(=O)C1(Cc2ccccc2)CCCN(C(=O)COc2ccccc2OC)C1 (stereo not given)	2%	-10%	-3%	10µM*	-21%	1%
C[C@H](O)Cc1cc2ccccc2c(=O)o1	-8%	-5%	10%	12%	-14%	3%
CCc1ccc(CNC(=O)c2cnc3sc(N4CCCCCC4)nn3c2=O)cc1	·	·	·	·	2%	·
O=C(/C=C/c1ccc(Cl)cc1)NCc1cccs1	-8%	-4%	13%	11µM*	0%	-1%
CC(C)SCCCCOc1ccc2ccccc2c1	14%	-10%	11%	8.9µM*	-12%	-3%
COc1cc(CNc2ccc(O)cc2)cc(Br)c1OCc1ccccc1F	28µM*	-1%	3%	-49%	?	?
O=C(Cc1cccs1)NCc1cccc(Br)c1	10%	-2%	17%	4µM*	4%	2%
CC(=O)c1sc(NC(=O)c2ccccc2C)nc1C	4%	-1%	3%	13µM*	-19%	13%
Cc1ccc(CNC(=O)C(C)n2ccc3cc(S(=O)(=O)N4CCCC4)ccc32)cc1 (stereo not given)	·	·	·	·	-11%	·
O/N=C/c1ccc(OCc2ccccc2F)c(Cl)c1	?	13%	16%	2.8µM*	3%	-18%
Cc1cc(SCC(=O)Nc2ccc(C(F)(F)F)cc2)nc(=O)[nH]1	·	·	·	-3%	-6%	·
SMILES	EPAC1 antagonist	EPAC1 ag	EPAC2 ag	BRCA1 expr up	USP1 inh	EPAC2 antagonist
CCCN1CCC(=O)N(CCOc2ccccc2)CC1	3%	9%	1%	30%	-27%	13%
CCCCOC(=O)Nc1ccc(C(C)C)cc1	-8%	-1%	-1%	11µM*	-14%	-5%
Cc1ccnc(NS(=O)(=O)c2ccc(NC(=O)c3snnc3C)cc2)n1	-2%	10%	11%	14%	-24%	1%
CC(=O)Nc1cc(OC(C)=O)c2nonc2c1OC(C)=O	?	-4%	8%	-62%	4µM*	4%
Cn1ccnc1SCC(=O)c1ccc2ccccc2c1	-13%	4%	11%	6.3µM*	-11%	-8%
Cc1cccc(N=c2oc3cc(O)ccc3cc2C(N)=O)c1	-7%	4%	-5%	11µM*	-13%	-1%
COCCn1c(-c2ccc(OC)cc2)c(-c2ccc(OC)cc2)oc1=O	16%	-2%	2%	-11%	-13%	35µM*
C/C(=N\NC(=O)c1cc2c(s1)CCC(C)C2)c1ccc[nH]1 (stereo not given)	-22%	-13%	3%	5µM*	-11%	-2%
Cc1cc(N2CCOCC2)nc2ccc(Cl)cc12	-9%	7%	1%	7.9µM*	-16%	-6%
COc1cccc(-c2ccc(-c3noc(-c4cccs4)n3)c(OC)n2)c1	-12%	-14%	10%	57%	-2%	-16%
Fc1cccc(-c2csc(-c3ccno3)n2)c1	9%	-1%	3%	-27%	-21%	2%
O=C(Nc1nc(-c2ccc3c(c2)OCO3)cs1)C1CC1	-12%	-10%	20%	4.5µM*	-35%	-7%
COc1ccccc1NS(=O)(=O)c1cccc(C(=O)OCC(=O)NC2CC2)c1	4%	-3%	1%	-1%	-18%	1%
COc1ccc(C2=NC3(CCCCCC3)N(CC(=O)Nc3ccc(C)c(C)c3)C2=O)cc1	·	·	·	·	-13%	·
Cc1ccc(C(=O)N/N=C\c2ccccc2[N+](=O)[O-])cn1	14%	7%	3%	4.5µM*	-22%	2%
Cc1cc(-n2c(C)cc(C(=O)CSc3nnnn3-c3ccccc3)c2C)no1	13%	4%	6%	-34%	-18%	7%
CCC(NC(=O)OCc1ccccc1)C(=O)Oc1ccc2ccc(=O)oc2c1 (stereo not given)	-22%	2%	-5%	-7%	-20%	3%
Cc1[nH]n(-c2ncc(-c3ccccc3)s2)c(=O)c1C(c1ccc(Cl)cc1)C(C#N)C#N (stereo not given)	50µM*	-9%	2%	-18%	?	-8%
O=S(=O)(Nc1cccc(-c2ccc(N3CCCCC3)nn2)c1)c1cccc(F)c1	·	·	·	·	-24%	·
C/C(=N\Nc1ccc(Cl)c(C(=O)O)c1)c1cccc([N+](=O)[O-])c1	-12%	-4%	0%	14µM*	-20%	11%
Cc1nc(C(=O)Nc2ccccc2)sc1C(=O)Nc1ccccc1	-23%	7%	-4%	2.8µM*	-12%	-8%
CCOC(=O)CCCC(=O)N1CCN(/[N+]([O-])=N/Oc2ccc([N+](=O)[O-])cc2[N+](=O)[O-])CC1	·	·	·	-3%	·	·

Screening data as filed in PubChem.
